# Reference: PubChem BioAssay (NCATS)
# Inconclusive results are not listed. Values without a mark were called inactive. The source made the active and inactive calls. The call rests on the fitted dose curve; in most records, active means well fitted curve in the direction sought with a large enough effect; inconclusive means small, poorly fitted or top-dose-only effect, or another doubt; inactive means no such curve, though single readings can be large; an effect the other way counts as inactive or inconclusive.
# Experiments:
# [1] = target: Aldehyde dehydrogenase, mitochondrial (Homo sapiens) (UniProt P05091); experiment: qHTS for Inhibitors of the Aldehyde Dehydrogenase Family (ALDH2) Primary screen (AID 2061308); conditions: ALDH2 enzyme inhibition qHTS, 1536-well; series mostly up to 56 µM;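 further: plate controls were vehicle for no effect and reference inhibitor for full effect; nearly all actives have a fitted effect of over 55% in size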
# [2] = target: Retinaldehyde dehydrogenase 3 (Homo sapiens) (UniProt P47895); experiment: qHTS for Inhibitors of the Aldehyde Dehydrogenase Family (ALDH1A3) Primary screen (AID 2061315); conditions: ALDH inhibition qHTS; series mostly up to 56 µM;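 further: plate controls were DMSO vehicle for no effect and reference inhibitor for full effect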
# [3] = BET inhibitor-based combinations targeting novel dependencies in MECOM-rearranged (r) AML: SET-2 cell line (AID 2202231); conditions: SET-2 AML cells viability, CellTiter-Glo luminescence, 48 h; viability: hits give low values, concentration not given here; further: nearly all actives have a fitted effect of over 35% in size; further: potency means the concentration at half of the fitted maximal effect;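 on viability: plate controls were DMSO treated cells for no effect and wells without cells for full effect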
# Outline: (§1)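 AML cell lines seeded at 500 cells/well, treated with 11-point dose curves for 48 h. Viability by CellTiter-Glo luminescence, normalised to DMSO and empty wells; activity expressed as AUC and per-cell-line Z-transformed AUC.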
# [4] = BET inhibitor-based combinations targeting novel dependencies in MECOM-rearranged (r) AML: OCI-AML3 cell line (AID 2202232); conditions: CellTiter-Glo luminescence, 48 h; Potency: OCI-AML3 viability; series mostly up to 46 µM; further: nearly all actives have a fitted effect of over 35% in size; further: potency means the concentration at half of the fitted maximal effect
# Outline: as §1
# [5] = BET inhibitor-based combinations targeting novel dependencies in MECOM-rearranged (r) AML: MV-4-11 cell line (AID 2202233); conditions: MV-4-11 AML viability, CellTiter-Glo luminescence, 48 h; series mostly up to 46 µM; further: nearly all actives have a fitted effect of over 45% in size; further: potency means the concentration at half of the fitted maximal effect
# Outline: (§2)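 Cells at 500/well were exposed for 48 hr to MIPE v5.0 drugs as 11-point dose curves. Viability was read by CellTiter-Glo luminescence and normalized to DMSO and empty-well controls. Activity was expressed as AUC and per-cell-line Z-AUC.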
# [6] = BET inhibitor-based combinations targeting novel dependencies in MECOM-rearranged (r) AML: HNT-34 cell line (AID 2202234); conditions: HNT-34 AML viability, CellTiter-Glo luminescence, 48 h; series mostly up to 46 µM; further: nearly all actives have a fitted effect of over 35% in size; further: potency means the concentration at half of the fitted maximal effect
# Outline: as §2
# [7] = BET inhibitor-based combinations targeting novel dependencies in MECOM-rearranged (r) AML: UCSD-AML1 cell line (AID 2202235); conditions: UCSD-AML1 AML cells viability, CellTiter-Glo, 48 h; series mostly up to 46 µM; further: nearly all actives have a fitted effect of over 40% in size; further: potency means the concentration at half of the fitted maximal effect
# Outline: as §2
# [8] = BET inhibitor-based combinations targeting novel dependencies in MECOM-rearranged (r) AML: AML-191 cell line (AID 2202236; further: nearly all actives have a fitted effect of over 35% in size; further: potency means the concentration at half of the fitted maximal effect); conditions: AML-191 viability, CellTiter-Glo luminescence, 48 h; series mostly up to 46 µM
# Outline: as §1
# [9] = BET inhibitor-based combinations targeting novel dependencies in MECOM-rearranged (r) AML: AML-194 cell line (AID 2202237; further: nearly all actives have a fitted effect of over 40% in size; further: potency means the concentration at half of the fitted maximal effect); conditions: AML-194 (MECOM-r AML) viability, CellTiter-Glo, 48 h; series mostly up to 46 µM
# Outline: as §1
Structure (SMILES),Potency [1],Potency [2],Potency [3],Potency [4],Potency [5],Potency [6],Potency [7],Potency [8],Potency [9],viability [3]
CCCCNc1ncc2c(-c3ccc(F)cc3)nn(CC3CCC(N)CC3)c2n1 (stereo unspecified),inactive,inactive,14.4 µM (active),9.1 µM (active),0.129 µM (active),4.56 µM (active),6.45 µM (active),5.74 µM (active),,
C=CC(=O)Nc1ccc2ncnc(Nc3cccc(Br)c3)c2c1,inactive,inactive,26.3 µM (active),11.8 µM (active),7.42 µM (active),9.34 µM (active),8.33 µM (active),8.33 µM (active),11.8 µM (active),
COc1cc(Oc2ccnc3cc(OC)c(OC)cc23)ccc1NC(=O)NC(C)c1nccs1 (stereo unspecified),inactive,inactive,10.5 µM (active),10.5 µM (active),11.8 µM (active),13.2 µM (active),inactive,,13.2 µM (active),
C[C@@H]1COCCN1c1cc(C2(S(C)(=N)=O)CC2)nc(-c2ccnc3[nH]ccc23)n1 (stereo partly specified),inactive,inactive,2.63 µM (active),1.86 µM (active),2.35 µM (active),4.68 µM (active),,2.63 µM (active),5.25 µM (active),
Cc1nc(-c2cn3c(n2)-c2ccc(-c4cnn(C(C)(C)C(N)=O)c4)cc2OCC3)n(C(C)C)n1,inactive,inactive,23.5 µM (active),0.742 µM (active),5.25 µM (active),16.6 µM (active),0.209 µM (active),,,
CCCCCCCCCCCCCCCCOCCCOP(=O)(O)COC(CO)Cn1ccc(N)nc1=O (stereo unspecified),inactive,inactive,,20.9 µM (active),inactive,inactive,10.5 µM (active),inactive,inactive,118%
C[C@@H]1CC(=O)Nc2cccc(-c3cnn(C(C)(C)C)c3)c2N1,inactive,inactive,,18.6 µM (active),16.6 µM (active),,14.8 µM (active),16.6 µM (active),,
C#Cc1cccc(Nc2ncnc3cc(OCCOC)c(OCCOC)cc23)c1,inactive,inactive,,,5.9 µM (active),5.25 µM (active),,,,
O=C(C1CC1)N1CC[C@@H](Cn2c(-c3ccc(-c4ccc5occc5c4)cc3)nc3cnccc32)C1,inactive,inactive,,,20.9 µM (active),26.3 µM (active),,,,
Nc1[nH]nc2nnc(-c3c(-c4ccccc4)nn4ccccc34)cc12,inactive,inactive,,14.8 µM (active),10.5 µM (active),,inactive,18.6 µM (active),inactive,111%
O=C(O)c1ccc(CN2CCC(CN[C@@H]3C[C@H]3c3ccccc3)CC2)cc1,inactive,inactive,0.186 µM (active),,,inactive,0.209 µM (active),inactive,inactive,
O=C1Nc2nc(-c3c(O)cccc3OCC3CC3)cc([C@@H]3CCCNC3)c2CO1,inactive,inactive,,16.6 µM (active),5.9 µM (active),18.6 µM (active),,18.6 µM (active),18.6 µM (active),
COc1cc2nc(-c3ccc(N4CCN(C)CC4)cc3)nc(NCCN3CCOCC3)c2cc1OC,inactive,inactive,5.9 µM (active),,2.35 µM (active),10.5 µM (active),4.68 µM (active),9.34 µM (active),13.2 µM (active),
C=CC(=O)N1CCC[C@@H](n2nc(-c3ccc(Oc4ccccc4)cc3)c3c(N)ncnc32)C1,inactive,inactive,,inactive,2.95 µM (active),5.9 µM (active),,,,
CN1CCN(c2cccc(Nc3nc4c(-c5ccc(S(C)(=O)=O)cc5)cccn4n3)c2)CC1,inactive,inactive,4.17 µM (active),,0.662 µM (active),2.35 µM (active),1.66 µM (active),5.9 µM (active),13.2 µM (active),
COc1ccc(Cl)c(Nc2nc3ccccc3nc2NS(=O)(=O)c2cccc(NC(=O)C(C)(C)N)c2)c1,inactive,inactive,,,7.42 µM (active),23.5 µM (active),,16.6 µM (active),20.9 µM (active),103%
COc1cccc(Nc2ncnn3ccc(CN4CC[C@@H](N)[C@H](O)C4)c23)c1,inactive,inactive,,14.8 µM (active),,1.32 µM (active),4.17 µM (active),4.68 µM (active),,90.8%
C[C@H](CN(C)C)Oc1nc(Nc2cc3cccc(Cl)c3cn2)cnc1C#N,inactive,inactive,,4.68 µM (active),1.86 µM (active),,,,,
Cc1onc(-c2ccc(F)cc2)c1COc1ccc(C(=O)N2CCS(=O)(=O)CC2)cn1,inactive,inactive,,inactive,,inactive,inactive,,inactive,112%
